A selection: hits, their analogues and other compounds. The true share with any hit is near 1.4%.
EPAC2 ag: agonists of human EPAC2 (RAPGEF4); Q8WZA2; EPAC2 activation, biochemical qHTS; response scale: 100% = 6.5 mM cAMP response; Potency, µM (series often up to 154 µM), inactives show top-dose activation, most hits filed as activators; actives 0.079% (n = 360,000); AID 720711; note: nearly all actives have a fitted effect of over 50% in size
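Compounds were added across a concentration range to EPAC2 (100 nM), RAP1B-BODIPY-GDP (250 nM) and GDP (50 uM). After 5 min at room temperature, fluorescence was recorded at 5-min intervals for 30 min.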
EPAC1 ag: activates human EPAC1 exchange factor; O95398; EPAC1 agonist qHTS, biochemical assay; response scale: 100% = response to 6.5 mM cAMP; Potency, µM (series often up to 154 µM), inactives show at the highest dose activation, actives largely listed as activators; actives 0.073% (n = 360,000); note: nearly all actives have a fitted effect of over 60% in size
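Nucleotide exchange by EPAC1 (100 nM) on Rap1B–BODIPY-GDP (250 nM) in the presence of 50 uM GDP is tracked fluorescently at 480/540 nm over 30 min. Signals are normalized to a 6.5 mM cAMP control.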
USP1-UAF1 inh: USP1/UAF1 (human) deubiquitinase inhibition. actives 0.23% (n = 390,000). recombinant USP1/UAF1, Ub-Rhodamine cleavage fluorescence. Potency, µM (top dose mostly 57.1 µM), for the others: top-dose activity change, negative = inhibition, usual class: inhibitors. O94782; note: % is set by controls: 0 for no effect and ±100 for the full control effect; nearly all actives have a fitted effect of over 60% in size
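1 nM enzyme complex + cpd, 15 min RT; start with Ub-Rho 150nM final; kinetic fluorescence ex 480/em 540, 6 reads q60 s. Buffer 50mM HEPES pH 7.8, 0.5mM EDTA, 0.1 mg/ml BSA, 1mM TCEP, 0.01% Tween-20.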
BRCA1 expr up: BRCA1 expression activation; actives 1.1% (n = 380,000); Potency, µM (titrated, usually from 46.1 µM), inactives show top-dose activation, hits mostly activators; AID 624202; MCF7-BRCA1-FFLuc reporter, luminescence, 48 h; response scale: scaled: vehicle 0%, 10 µM genistein 100%; note: nearly all actives have a fitted effect of over 80% in size
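Cells: MCF7-BRCA1-FFLuc, 2000/well. Exposure: 48 h, 37 °C, 5% CO2. Read: luminescence, 15 min post-substrate. Controls: genistein 10 microM (maximal activation), DMSO (neutral).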
EPAC1 antagonist: blocks human EPAC1 exchange factor | Potency, µM (highest dose often 115 µM), inactives show at the highest dose activity change, negative = inhibition, hits mostly inhibitors | actives 0.14% (n = 360,000) | O95398 | EPAC1 GEF assay, Rap1b-BODIPY-GDP exchange fluorescence | AID 720709;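 note: plate controls were vehicle for no effect and positive control for full effect; nearly all actives have a fitted effect of over 50% in size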
EPAC2 antag: blocks human EPAC2 exchange factor; Q8WZA2; EPAC2 GEF exchange of Rap1B-BODIPY-GDP, fluorescence; Potency, µM (titrated, usually from 114 µM), for inactives: at the highest dose activity, negative = inhibition, most hits filed as inhibitors; actives 0.18% (n = 360,000); note: % is set by controls: 0 for no effect and ±100 for the full control effect; nearly all actives have a fitted effect of over 45% in size
Numbers without * were called inactive; ? = inconclusive; / = no result given. Calls come from the whole dose curve; as a rule, active = well fitted curve in the direction sought with a large enough effect; inconclusive = small, poorly fitted or top-dose-only effect, or another doubt; inactive = no such curve, though single readings can be large; an effect the other way counts as inactive or inconclusive. Potency is the fitted concentration of half-maximal effect.

SMILES	EPAC2 ag	EPAC1 ag	USP1-UAF1 inh	BRCA1 expr up	EPAC1 antagonist	EPAC2 antag
O=C(NC(=O)c1ccccc1)Nc1ccccc1	1.5%	3.9%	2.0%	18.9%	1.5%	12.5%
C(=C\c1ccccc1)/C=N/N1CCN(Cc2ccccc2)CC1	21.0%	-7.9%	-8.2%	11.2µM*	-3.4%	7.7%
CC1CN(S(=O)(=O)c2ccc(CN3C(=O)c4cccnc4C3=O)s2)c2ccccc2O1 (stereo not given)	11.2%	13.0%	-21.7%	9.5%	1.6%	-24.8%
Cc1ccc(C(NC(=O)C(C)C)c2cc([N+](=O)[O-])c3cccnc3c2O)cc1 (stereo not given)	-9.9%	-5.8%	?	-72.0%	50.1µM*	-0.4%
O=C(NCc1ccccc1C(F)(F)F)c1cccc2c1C(=O)c1ccc(N3CCCCC3)cc1S2(=O)=O	100µM*	13.8%	?	0.5%	3.0%	1.9%
COc1ccccc1OCc1cc(-c2ccccc2)no1	6.8%	3.5%	-19.3%	2.82µM*	-4.7%	-12.1%
Oc1ccc(-c2nnc(SCC3CCCCC3)o2)cc1	3.8%	21.9%	-17.0%	6.31µM*	17.8%	9.4%
COc1cc(/C=C/c2cc(C(=O)O)c3ccccc3n2)ccc1OC(F)F	9.5%	-7.1%	-9.7%	2.51µM*	?	?
CCOC(=O)C1CCN(C(=O)CSc2n[nH]c(-c3ccc(F)cc3)n2)CC1	/	/	11.8%	/	/	/
Cc1ccc(C(=O)NN=CC(=O)c2ccccc2)c(C)c1	7.7%	7.5%	-10.5%	?	-10.5%	1.2%
COc1ccc(-c2nc3sc(CCNC(=O)c4ccc(Br)o4)c(C)n3n2)cc1	/	/	-13.6%	6.7%	/	/
O=C(NCC(c1ccco1)N1CCCC1)c1ccc(Cl)c(S(=O)(=O)N2CCc3ccccc32)c1 (stereo not given)	17.1%	9.2%	-1.7%	-82.2%	-7.0%	-14.1%
CCCCNC(=O)C[C@@H]1C[C@@]2(C(=O)OCC)CCC=C2N(Cc2ccc(Cl)cc2Cl)C1=O	3.7%	-3.5%	/	0.0%	-14.5%	-16.0%
CCOc1cc(/C=N/Nc2ccc(S(=O)(=O)Nc3ccccc3C(=O)O)cc2[N+](=O)[O-])cc(Cl)c1O	3.5%	-2.6%	?	0.9%	50.1µM*	4.4%
COCCNc1nc(Nc2ccc(Cl)cc2F)c2sccc2n1	14.2%	-3.2%	/	-30.9%	-8.2%	?
CC1CCc2c(sc3nc(SCC(=O)O)n(-c4ccccc4)c(=O)c23)C1 (stereo not given)	-1.6%	?	-17.7%	-2.4%	89.1µM*	-14.3%
COc1ccc(NC(=S)c2ccccc2)cc1	-3.8%	0.7%	-21.3%	7.94µM*	-0.5%	-0.9%
CN1CC=C2C(C#N)=C(N)C(C#N)(C#N)[C@H](c3cccs3)[C@H]2C1	16.4%	20.7%	?	6.9%	-8.5%	-3.7%
N#C/C(=C\c1ccc(-c2ccc(Cl)c(C(=O)O)c2)o1)c1nc2ccccc2[nH]1	/	/	31.6µM*	/	/	/
O=c1[nH]ncc2c3ccccc3n(Cc3cccc(Cl)c3)c12	?	79.4µM*	?	-31.3%	98.2%	101.3%
Cc1ccc(C(=O)c2sc3nc4c(cc3c2N)CCC4)cc1	5.0%	2.3%	2.4%	-60.5%	-12.6%	-1.7%
COc1ccc(N2CCN(C(=O)Cc3noc4ccc(C)cc34)CC2)cc1	/	/	-16.2%	/	/	/
CCCN1C(=O)c2ccccc2NC1c1ccc(OC)cc1OC (stereo not given)	2.9%	8.3%	3.4%	-6.0%	-12.3%	31.6µM*
CN1C(=O)/C(=C\C=C2/CCCN2C)N(C)C1=S	-2.4%	-7.5%	?	63.5%	5.6%	-27.9%
Clc1cccc2sc(N3CCOCC3)nc12	2.7%	5.6%	3.1%	15.8µM*	-2.5%	-3.8%
CN(Cc1ccccn1)C(=O)c1cc(COc2ccc(F)cc2Cl)on1	1.0%	-7.7%	-12.3%	82.4%	2.4%	8.6%
Clc1ccc(-c2cc3ccccc3nc2N2CCCC2)cc1	8.4%	17.4%	-16.0%	-8.7%	-3.4%	6.1%
CCOC(=O)N1CC=C2C(C#N)=C(N)C(C#N)(C#N)[C@H](c3ccsc3)[C@H]2C1	15.4%	20.4%	-23.7%	-37.8%	-8.1%	-2.6%

Assay outcomes: PubChem BioAssay, National Center for Advancing Translational Sciences (NCATS)
